Assay results from PubChem BioAssay (Tox21).
Results filed as inconclusive are left out. Active and inactive are the calls of the source. Unless noted, calls come from the whole dose curve; as a rule, active = well fitted curve in the direction sought with a large enough effect in the repeat runs; inconclusive = weak or mixed curves; inactive = no such curve, though single readings can be large; an effect the other way counts as inactive or inconclusive.

Tests used:
[1] = qHTS assay to identify small molecule antagonists of the estrogen related receptor (ERR) signaling pathway from Tox21 library - cell viability counter screen (AID 1224834); note: nearly all actives have a fitted effect of over 30% in size
How it was run: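 ERR reporter cells were plated 6 h before compound addition, then exposed to test compounds in DMSO for 17.5 h at 37 C. Viability was read as CellTiter-Fluor fluorescence after a 30-minute incubation at 37 C.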

[2] = target: Luciferin 4-monooxygenase (Photinus pyralis) (UniProt P08659); test: qHTS assay to identify small molecule inhibitors of firefly luciferase (AID 1224835); note: nearly all actives have a fitted effect of over 25% in size
Sequence of Luciferin 4-monooxygenase (Photinus pyralis) (P08659 whole entry, looked up): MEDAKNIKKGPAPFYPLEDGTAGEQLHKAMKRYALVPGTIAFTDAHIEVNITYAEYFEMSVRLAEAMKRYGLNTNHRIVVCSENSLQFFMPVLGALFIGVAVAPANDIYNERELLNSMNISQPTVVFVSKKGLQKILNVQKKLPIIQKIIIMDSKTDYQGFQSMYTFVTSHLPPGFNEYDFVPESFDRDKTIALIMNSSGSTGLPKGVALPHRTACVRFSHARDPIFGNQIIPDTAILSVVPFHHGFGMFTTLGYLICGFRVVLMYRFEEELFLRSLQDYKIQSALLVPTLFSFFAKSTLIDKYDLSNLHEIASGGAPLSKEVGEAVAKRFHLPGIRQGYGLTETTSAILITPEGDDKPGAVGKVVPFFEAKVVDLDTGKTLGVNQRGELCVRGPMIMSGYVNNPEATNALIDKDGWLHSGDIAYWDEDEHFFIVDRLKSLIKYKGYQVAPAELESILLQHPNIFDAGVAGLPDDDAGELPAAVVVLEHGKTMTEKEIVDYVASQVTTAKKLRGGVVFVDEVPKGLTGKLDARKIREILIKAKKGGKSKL
How it was run: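 Quantitative HTS format; KM concentrations of both substrates. Purified P. pyralis FLuc activity quantified from luminescence images.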

[3] = qHTS assay to identify small molecule agonists of the constitutive androstane receptor (CAR) signaling pathway - cell viability counter screen (AID 1224836); note: nearly all actives have a fitted effect of over 45% in size
How it was run: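 Viability read-out: CellTiter-Fluor fluorescence after 23 h compound exposure at 37 C/5% CO2 in double-stable HepG2-CYP2B6-hCAR cells, with PK11195 present at 0.75 uM final; compounds tested in 15-point titration.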

[4] = qHTS assay to identify small molecule antagonists of the constitutive androstane receptor (CAR) signaling pathway - cell viability counter screen (AID 1224837); note: nearly all actives have a fitted effect of over 45% in size
How it was run: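 HepG2 cells stably expressing hCAR and a CYP2B6-2.2kb reporter were plated and pre-incubated 4 hr at 37 C/5% CO2, then given compounds at 15 concentrations plus 50 nM CITCO (final). After 23 hr, viability was read by CellTiter-Fluor fluorescence.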

[5] = target: Nuclear receptor subfamily 1 group I member 3 (Homo sapiens) (UniProt Q14994); test: qHTS assay to identify small molecule antagonists of the constitutive androstane receptor (CAR) signaling pathway (AID 1224838); note: nearly all actives have a fitted effect of over 40% in size
Sequence of Nuclear receptor subfamily 1 group I member 3 (Homo sapiens) (Q14994 whole entry, looked up): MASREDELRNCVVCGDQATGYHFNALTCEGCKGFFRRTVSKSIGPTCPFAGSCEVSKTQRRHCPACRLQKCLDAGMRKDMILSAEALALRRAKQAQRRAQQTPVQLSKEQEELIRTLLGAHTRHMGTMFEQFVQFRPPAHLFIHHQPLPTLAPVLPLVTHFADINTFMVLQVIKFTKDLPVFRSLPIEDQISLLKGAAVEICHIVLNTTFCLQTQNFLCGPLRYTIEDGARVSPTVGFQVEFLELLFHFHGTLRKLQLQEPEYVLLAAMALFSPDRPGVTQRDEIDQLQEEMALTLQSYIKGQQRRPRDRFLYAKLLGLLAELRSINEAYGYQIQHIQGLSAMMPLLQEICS
How it was run: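 HepG2 cells stably co-transfected with hCAR and a CYP2B6-2.2kb luciferase reporter were seeded 4 h before compound addition at 15 concentrations. Cells were stimulated with 50 nM CITCO (final) for 24 h at 37 C; luciferase luminescence was then read.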

[6] = target: Nuclear receptor subfamily 1 group I member 3 (Homo sapiens) (UniProt Q14994); test: qHTS assay to identify small molecule agonists of the constitutive androstane receptor (CAR) signaling pathway (AID 1224839);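 note: HepG2 cells stably carrying human CAR and a CYP2B6 luciferase reporter; nearly all actives have a fitted effect of over 15% in size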
How it was run: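 Luminescence read-out (ONE-Glo, 30 min, room temperature) from double-stable HepG2-CYP2B6-hCAR cells exposed 24 h to 15-point compound series in presence of 0.75 uM PK11195 final.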

[7] = qHTS assay to identify small molecule antagonists of the estrogen related receptor signaling pathway with the pleiotropic PPARgamma coactivator (PGC) from Tox21 10K library - cell viability counter screen (AID 1224840; active = well fitted cell-killing curve with a large enough effect in the repeat runs, not every such curve was filed as active; note: nearly all actives have a fitted effect of over 40% in size)
How it was run: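 PGC/ERR cells were seeded at 2,000 cells/well and left 6 hours at 37 C/5% CO2 before pin-tool addition of compounds in DMSO. After 17.5 hours at 37 C, CellTiter-Fluor was added and fluorescence read 30 minutes later.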

[8] = qHTS assay to identify small molecule antagonists of the estrogen related receptor signaling pathway with the pleiotropic PPARgamma coactivator (PGC) from Tox21 10K library (AID 1224841; call rule not given here; note: actives are mostly falling curves and most rising ones were filed inactive; nearly all actives have a fitted effect of over 50% in size)
How it was run: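 PGC/ERR reporter cells were seeded at 2,000 cells/well and held 6 hours at 37 C/5% CO2 before pin-tool addition of compounds in DMSO. After 18 hours at 37 C, One-Glo was added and luminescence read after 30 minutes at room temperature.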

[9] = qHTS assay to identify small molecule agonists of the estrogen related receptor signaling pathway with the pleiotropic PPARgamma coactivator (PGC) from Tox21 10K library (AID 1224842); note: nearly all actives have a fitted effect of over 15% in size
How it was run: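 PGC/ERR reporter cells (NTP line) were seeded 2,000 per well, rested 6 h at 37 C/5% CO2, then pin-dosed with compounds in DMSO for 18 h at 37 C; luciferase read by One-Glo luminescence after 30 min at room temperature.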

[10] = target: Thyrotropin receptor (Homo sapiens) (UniProt P16473); test: qHTS assay to identify small molecule agonists of the thyroid stimulating hormone receptor (TSHR) signaling pathway (AID 1224843; calls by dose curve; note: nearly all actives have a fitted effect of over 45% in size)
Sequence of Thyrotropin receptor (Homo sapiens) (P16473 whole entry, looked up): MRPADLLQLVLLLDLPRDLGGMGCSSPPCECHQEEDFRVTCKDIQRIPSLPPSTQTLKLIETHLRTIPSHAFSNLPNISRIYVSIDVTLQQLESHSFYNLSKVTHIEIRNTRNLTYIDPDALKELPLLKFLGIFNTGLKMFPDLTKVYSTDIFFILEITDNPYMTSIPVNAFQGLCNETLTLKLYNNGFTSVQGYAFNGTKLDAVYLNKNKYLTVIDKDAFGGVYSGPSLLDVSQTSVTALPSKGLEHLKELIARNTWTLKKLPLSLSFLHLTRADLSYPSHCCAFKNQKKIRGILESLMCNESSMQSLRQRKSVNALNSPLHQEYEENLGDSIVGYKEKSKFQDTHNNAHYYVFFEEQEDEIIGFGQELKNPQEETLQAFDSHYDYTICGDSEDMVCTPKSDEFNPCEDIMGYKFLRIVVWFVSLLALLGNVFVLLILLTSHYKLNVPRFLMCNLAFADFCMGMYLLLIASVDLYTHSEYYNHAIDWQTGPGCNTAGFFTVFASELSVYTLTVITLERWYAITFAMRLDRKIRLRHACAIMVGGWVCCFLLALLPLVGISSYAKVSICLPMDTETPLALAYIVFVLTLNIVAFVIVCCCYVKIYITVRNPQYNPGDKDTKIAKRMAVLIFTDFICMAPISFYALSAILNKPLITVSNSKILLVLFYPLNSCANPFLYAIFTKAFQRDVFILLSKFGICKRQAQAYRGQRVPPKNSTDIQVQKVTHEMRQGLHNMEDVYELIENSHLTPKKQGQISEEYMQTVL
How it was run: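 TSHR-expressing HEK293 cells (800 per well) were exposed to compounds for 30 min at room temperature. cAMP was then detected by HTRF competition with cAMP-d2 and anti-cAMP cryptate, read after 1 h at room temperature. Fifteen concentrations, triplicate.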

[11] = qHTS assay to identify small molecule agonists of the hypoxia (HIF-1) signaling pathway - cell viability counter screen (AID 1224844; calls by dose curve; note: nearly all actives have a fitted effect of over 50% in size)
How it was run: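 HRE-bla ME-180 cells in medium with 0.5% dialyzed FBS were preincubated 5 hrs at 37C, exposed to compounds for 17 hrs, then viability was read as CellTiter-Glo luminescence after 30 min at room temperature, in the reporter wells.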

[12] = qHTS assay to identify small molecule agonists of H2AX (AID 1224845; active = well fitted activation curve with a large enough effect in the signal ratio in the repeat runs, not every such curve was filed as active; the % refers to the signal ratio)
How it was run: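 Wild-type CHO-K1 cells plated overnight, then exposed 3 hr at 37C to compounds at 15 concentrations (0.76% DMSO). Lysed, then HTRF anti-pH2AX(S139)-cryptate/anti-H2AX-d2 detection after 24 hr at room temperature; emissions 665 and 620 nm.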

[13] = qHTS assay to identify small molecule agonists of the hypoxia (HIF-1) signaling pathway (AID 1224846; active = well fitted activation curve with a large enough effect in the signal ratio in the repeat runs, not every such curve was filed as active; the % refers to the signal ratio)
How it was run: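 HRE-bla ME-180 cells (beta-lactamase reporter under hypoxia response element) were plated at 2,000 cells/well in medium with 0.5% dialyzed FBS, rested 5 hrs, then given compounds in DMSO for 17 hrs at 37C, 5% CO2. Reporter induction was read with CCF4-AM FRET substrate.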

[14] = qHTS assay to identify small molecule antagonists of the estrogen related receptor (ERR) signaling pathway from Tox21 library (AID 1224848); note: nearly all actives have a fitted effect of over 50% in size
How it was run: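 Cells: ERR line, 2,000/well; 6 h preincubation 37 C/5% CO2. Cpd in DMSO via pin tool; 18 h, 37 C. ONE-Glo, 30 min RT, luminescence.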

[15] = qHTS assay to identify small molecule agonists of the estrogen related receptor (ERR) signaling pathway from Tox21 library (AID 1224849; calls by dose curve; note: nearly all actives have a fitted effect of over 15% in size); conditions: ERR reporter cell line, ONE-Glo luciferase, 18 h; at 92.4 µM (top of the series) unless noted
How it was run: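 ERR reporter cell line (NTP) seeded, rested 6 h at 37 C/5% CO2, then pinned with Tox21 compounds in DMSO. After 18 h at 37 C, ONE-Glo luciferase luminescence was read following 30 min at room temperature.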

[16] = qHTS RealTime-Glo MT Cell Viability Assay in HepG2 cells - 24 hour (AID 1224867); note: nearly all actives have a fitted effect of over 50% in size
How it was run: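 HepG2 suspension premixed with RealTime-Glo reagents is plated at 600 cells per well and left 5 h at 37 C/5% CO2. Compounds in DMSO then go in, and bioluminescence reflecting viable cell number is recorded over 40 h.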

[17] = qHTS RealTime-Glo MT Cell Viability Assay in HEK293 cells - 32 hour (AID 1224868)
How it was run: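 Reads taken at 0, 8, 16, 24, 32 and 40 h from the same wells. HEK293 cells (600/well) carried RealTime-Glo reagents from seeding, with compound added after a 5 h settle at 37 C.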

[18] = A CellTox Green Cytotoxicity Assay to monitor cytotoxicity in HEK293 cells - 0 hour (AID 1224869); note: nearly all actives have a fitted effect of over 50% in size
How it was run: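 HEK293 cells premixed with CellTox Green dye were seeded at 600 cells/well and left 5 h at 37 C/5% CO2 before pin transfer of 23 nL compound in DMSO. Fluorescence from dye bound to dead-cell DNA was read during 40 h treatment.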

[19] = qHTS assay to identify small molecule agonists of H2AX - cell viability counter screen (AID 1224847; calls by dose curve; note: top concentration of the series differs between compounds; nearly all actives have a fitted effect of over 30% in size)
How it was run: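 CHO-K1 wt, 1000 cells/well, o/n 37C; cpds 15 conc, 3 h 37C, 0.76% DMSO; CellTiter-Glo, 30 min RT, luminescence.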

[20] = qHTS assay to identify small molecule agonists of the estrogen related receptor signaling pathway with the pleiotropic PPARgamma coactivator (PGC) (AID 1224823)
How it was run: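 Cell-based luciferase assay in the NTP-supplied PGC/ERR line, 2,000 cells/well; 18 h compound exposure at 37 C, luminescence after One-Glo.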
% is set by controls: 0 for no effect and ±100 for the full control effect.

CCN(CCO)CCn1c(Cc2ccccc2)nc2c1c(=O)n(C)c(=O)n2C
inactive: Potency [1] | Potency [2] | Potency [3] | Potency [4] | Potency [5] | Potency [6] | Potency [7] | Potency [8] | Potency [9] | Potency [10] | Potency [11] | outcome [12] | outcome [13] | Potency [14] | activity change, positive = activation [15] -1.48% [at 42.5 µM] | Potency [16] | Potency [17] | outcome [18]

O=C(CCl)NCO
inactive: Potency [1] | Potency [2] | Potency [3] | Potency [4] | Potency [5] | Potency [6] | Potency [7] | Potency [8] | Potency [9] | Potency [10] | Potency [11] | outcome [12] | outcome [13] | Potency [19] | Potency [14] | activity change, positive = activation [15] 7.02% | Potency [16] | Potency [17] | outcome [18]

O=c1[nH]oc2c1CCNC2
inactive: outcome [20] | Potency [1] | Potency [2] | Potency [4] | Potency [7] | Potency [8] | Potency [9] | Potency [10] | Potency [11] | outcome [12] | Potency [19] | Potency [14] | activity change, positive = activation [15] 0.599% [at 42.5 µM] | Potency [16] | Potency [17] | outcome [18]

CS(=O)(=O)c1ccc(C(=O)C2C(=O)CCCC2=O)c(Cl)c1COCC(F)(F)F
inactive: Potency [1] | Potency [2] | Potency [3] | Potency [4] | Potency [5] | Potency [6] | Potency [7] | Potency [8] | Potency [9] | Potency [10] | Potency [11] | outcome [12] | Potency [19] | Potency [14] | activity change, positive = activation [15] -5.95% | Potency [16] | Potency [17] | outcome [18]

NC(=O)CS(=O)C(c1ccccc1)c1ccccc1 (centres undefined)
inactive: Potency [1] | Potency [2] | Potency [3] | Potency [4] | Potency [5] | Potency [6] | Potency [7] | Potency [8] | Potency [9] | Potency [10] | Potency [11] | outcome [12] | Potency [19] | Potency [14] | activity change, positive = activation [15] 9.38% [at 42.5 µM] | Potency [16] | Potency [17] | outcome [18]

C(COCC1CO1)OCC1CO1 (centres undefined)
inactive: Potency [1] | Potency [2] | Potency [3] | Potency [4] | Potency [5] | Potency [6] | Potency [7] | Potency [8] | Potency [9] | Potency [10] | Potency [11] | outcome [12] | outcome [13] | Potency [19] | Potency [14] | activity change, positive = activation [15] 0.301% | Potency [16] | outcome [18]

CC(=O)OCC1=C(C(=O)O)N2C(=O)[C@@H](N)[C@H]2SC1
inactive: viability change, negative = cytotoxic [1] 3.81% [at 19 µM] | activity change, negative = inhibition [2] 5.1% [at 23.6 µM] | viability change, negative = cytotoxic [3] 12.6% [at 19 µM] | activity change, negative = cytotoxicity [4] 5.22% [at 19 µM] | activity, negative = inhibition [5] 0.319% [at 19 µM] | activation [6] 4.04% [at 19 µM] | viability change, negative = cytotoxic [7] 9.03% [at 19 µM] | activity, negative = inhibition [8] -8.84% [at 19 µM] | activation [9] -2.61% [at 19 µM] | activation [10] 9.8% [at 19 µM] | activity change, negative = cytotoxicity [11] -17.2% [at 15.8 µM] | activation (H2AX phosphorylation) [12] 0.102% [at 31.6 µM] | activity change, negative = cytotoxicity [19] 3.73% [at 31.6 µM] | activity, negative = inhibition [14] 15.1% [at 19 µM] | activity change, positive = activation [15] 9.57% [at 19 µM] | activity change, negative = cytotoxicity [16] 0.275% [at 15.8 µM] | cytotoxicity [18] 1.32% [at 15.8 µM]
